Arbovirus anti: arbovirus infection inhibition | 200,000 tested, 0.37% active | arbovirus infection cell-based antiviral screen | inhibition, % at 10 µM; in the data active means inhibition above about 30%
ROMK primary: modulates human ROMK potassium channel activity; P48048; Tet-inducible ROMK, thallium flux fluorescence; actives lie on both sides; B-score at 10 µM; 130,000 tested, 2% active; AID 1918;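 active means signal ratio slope over the read window, or its plate-corrected B-score, at least 3 SD from the plate mean, either direction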;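 further: B-score of the F/F0 ratio slope over 7 to 12 s after thallium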
Target sequence (P48048 whole entry, looked up): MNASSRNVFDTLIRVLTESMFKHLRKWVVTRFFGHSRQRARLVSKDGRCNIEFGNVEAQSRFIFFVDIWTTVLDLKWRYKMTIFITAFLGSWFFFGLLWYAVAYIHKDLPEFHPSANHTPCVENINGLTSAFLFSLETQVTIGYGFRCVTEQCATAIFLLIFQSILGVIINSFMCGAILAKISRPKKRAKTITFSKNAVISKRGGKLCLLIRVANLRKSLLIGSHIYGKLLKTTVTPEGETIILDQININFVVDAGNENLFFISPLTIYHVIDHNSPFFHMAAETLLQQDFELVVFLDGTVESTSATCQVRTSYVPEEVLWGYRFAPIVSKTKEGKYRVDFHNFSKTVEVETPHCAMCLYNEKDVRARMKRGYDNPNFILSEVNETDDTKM
Cl transport mod: KCC2 (human) Cl- transport modulation; KCC2 cells, thallium flux FluoZin-2 fluorescence; Q9H2X9; 190,000 tested, 2.2% active; B-score of Tl+ flux slope (higher = more flux/activation; lower = inhibition) at 10 µM;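 active means thallium flux slope and its plate-corrected score both differing from the plate sample mean at a set confidence after two filtering rounds, in either direction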;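 further: slope of fluorescence scaled to starting intensity during 10 to 20 s after thallium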
Measles CPE: protection of cells from measles virus; Measles virus-infected cells, CPE protection, absorbance; protection (pct of control), % at 4 µM; 140,000 tested, 1.5% active; AID 841; in the data active means protection mostly above about 24%, no sharp cut-off; inactive means mostly below about 26%
HSV replic up: HSV replication enhancement. HSV replication augmentation in cells, fold increase. maximum fold increase. 220,000 tested, 0.005% active. AID 1956; in the data active means maximum fold increase above about 1.5; inconclusive means no clear call, values can overlap the other calls; tested in PC3 cells
* = called active by the depositor; i = inactive; ? = inconclusive; · = no result shown. The list is not random: actives were taken first. Their share in the collection is about 4%.

SMILES	Arbovirus anti	ROMK primary	Cl transport mod	Measles CPE	HSV replic up
CNc1ccccc1C(C)(C)c1cc(-c2cccc(OC)c2)no1	31.9*	-0.275	-0.202	·	i
COc1ccc(NC(=O)CCn2nnc(-c3ccc(C)cc3)n2)cc1OC	-11.3	·	-0.349	55.2*	i
COc1cccc(/C=N/n2c(-c3cccs3)n[nH]c2=S)c1	15.3	·	23.5*	2.1	i
Cc1nn(Cc2nnc(SCC(=O)Nc3ccc(Cl)cc3)n2C)c(C)c1[N+](=O)[O-]	·	-0.123	-0.49	·	i
Cc1noc(NS(=O)(=O)c2ccc(NC(=O)C(CC(C)C)N3C(=O)c4ccccc4C3=O)cc2)c1C (centres undefined)	·	·	0.709	·	i
C/C(CC(=O)Nc1cccc(Cl)c1Cl)=N\NC(=O)c1ccccc1C	-6.7	·	0.0916	·	i
O=c1c(Cl)c(Cl)cnn1Cc1nnc(-c2ccccc2Br)o1	-22.1	-0.196	-1.42	·	i
O=c1c(-c2ccccc2)c[nH]n1-c1cccc([N+](=O)[O-])c1	35.0*	0.675	-0.414	·	i
O=C(CCc1nc2ccccc2[nH]c1=O)OCC(=O)c1ccc(Cl)cc1	4.1	·	-0.218	36.2*	i
COc1ccc(Cn2c3ccc(OC)cc3c3nc4ccccc4nc32)cc1	-17.5	·	-0.884	14.4	i
Cc1ccc(S(=O)(=O)N(C)c2ccc3sc(C)nc3c2)cc1	-21.4	0.798	-0.341	·	i
CN(C)CCOC(=O)c1ccc2[nH]c3c(c2c1)CSCC3	·	-0.184	0.508	·	i
CCCNC(=O)NS(=O)(=O)c1ccc(Cl)cc1	0.0	·	-0.402	8.6	i
CCS(=O)(=O)c1nn2c(N)c(/C=C3/C=CC(=O)C(OC)=C3)c(=O)nc2s1	-3.8	0.274	-0.291	6.5	?
COc1ccc(NC(=O)CSc2nc3c(c(=O)n2-c2ccccc2OC)SCC3)cc1	1.4	·	-0.854	21.1	i
C=CCc1cccc(C2Nc3ccccc3C(=O)N2O)c1O (centres undefined)	2.1	·	13.3*	3.9	i
O=C(NCCCO)Nc1ccc2nc(-c3ccco3)c(-c3ccco3)nc2c1	33.4*	·	·	7.3	·
CC1(C)CC(=O)C=C(N=CC2=C(O)CC(C)(C)CC2=O)C1	0.8	-0.105	0.619	51.7*	i
CCN(c1ccccc1)S(=O)(=O)c1ccc(OC)c(NC(=O)C2CC(=O)N(Cc3ccccc3)C2)c1 (centres undefined)	·	·	-1.38	·	i
Cc1ccccc1NC(=S)c1nc2ccccc2[nH]1	-1.1	0.427	45.8*	11.6	i
Cc1ccc(S(=O)(=O)CCSc2cccc(C(=O)Nc3ccccc3C(=O)O)c2)cc1	43.5*	·	-3.81	37.0	i
Cc1ccccc1N=Nc1c(C)[nH]n(C(N)=S)c1=O	-1.1	-0.558	10.6*	2.6	i
Cc1ccc(CN2CCN(/N=C/c3cc(Br)cc(Br)c3O)CC2)cc1	12.4	0.43	i	1.6	i
O=C(NC(=S)N1CCCCC1)C12CC3CC(CC(C3)C1)C2	-2.9	·	35.4*	38.1	i
O=C(Nc1ccc(F)cc1)c1nc2c(nnn2Cc2cccc3ccccc23)c(=O)[nH]1	·	-0.602	-1.42	·	i
SMILES	Arbovirus anti	ROMK primary	Cl transport mod	Measles CPE	HSV replic up
CC(C)S(=O)(=O)c1csc(NC(=O)Nc2cccc([N+](=O)[O-])c2)c1Cl	·	·	-0.0505	·	i
O=C1CC(c2ccccc2Cl)=NN(c2ncnc3ccccc23)C1=O	5.7	1.18	-0.168	·	?
COc1ccc(-n2c(=S)[nH]c3ccccc32)cc1	-3.3	0.358	22.5*	33.9	i
O=C(NNC(=S)Nc1ccccc1)c1cccc(Br)c1	4.6	-1.48	3.26*	27.8	i
O=C(CCC(=O)OCc1ccc(C(=O)Oc2ccccc2)cc1)Nc1cccc2ccccc12	1.1	·	-0.208	79.3*	i
N=C1/C(=C\c2ccc(-c3cccc(Cl)c3)o2)C(=O)N=C2SC=C(c3ccccc3)N12	5.5	·	0.396	32.0	i
Cc1ccc(NC(=O)CN2CCN(CCN=CC3=C(O)CC(c4ccc(C)cc4)CC3=O)CC2)cc1 (centres undefined)	6.0	-0.762	-0.541	·	i
CC(NC(=O)OCc1ccccc1)C(=O)Oc1cc2oc(=O)cc(-c3ccccc3)c2cc1Cl (centres undefined)	-22.6	-0.0306	-0.651	28.9*	i
COC(=O)c1ccc(CSc2nnc(-c3c[nH]c4ccccc34)n2-c2ccccc2)cc1	4.3	·	0.0902	53.8*	i
O=C(O)c1ccccc1Sc1c([N+](=O)[O-])cc(C(F)(F)F)cc1[N+](=O)[O-]	30.9*	0.703	-0.193	·	i
Cc1ccc(CNC(=O)Cc2ccc(-c3ccccc3)cc2)cc1	-18.7	·	0.882	10.6	i
Cc1ccn(C)c(=N)c1	·	·	·	·	i
COc1ccc(C(=O)Oc2c(C)occc2=O)cc1OC	9.6	·	·	48.4*	i
CCCc1nn2c(N)c(/C=C3\C=Nc4ccccc43)c(=O)nc2s1	70.7*	0.713	-0.402	6.2	i
OCc1ccccc1OCCOc1ccc(Cl)c2cccnc12	7.9	-0.776	-2.19	6.4	i
O=C(NCCC(=O)N1CCN(c2ncccn2)CC1)c1ccccc1	-0.9	·	1.28	31.9*	i
CC(=O)N=c1c(C#N)cc2c(=O)n3cccc(C)c3nc2n1CCCOC(C)C	·	·	0.167	·	i
COc1ccccc1/C=c1\sc2nc(-c3ccco3)nn2c1=O	1.2	0.254	·	6.5	i
CCN(CC)C(=O)C(Sc1ccccc1)c1ccccc1 (centres undefined)	1.4	1.19	-0.968	60.8*	i
NC(=O)CC1C(=O)N(c2ccc(F)cc2)C(=O)N1NC(=O)CCc1ccccc1 (centres undefined)	5.7	1.06	-0.789	·	i
Cc1ccc(-c2n[nH]c(=S)n2/N=C/c2cccs2)cc1	5.8	·	18.2*	13.3	i
O=C(COc1ccc(Cl)cc1Cl)NNC(=S)NCc1ccco1	20.3	-1.67	3.7	·	i
CC1=CC(C)(C)n2c(O)c(N=NC(N)=S)c3cccc1c32	-5.2	·	5.89*	16.2	i
CCOC(=O)CSc1nnc(-c2ccc(Cl)cc2Cl)o1	-3.7	-0.0611	-0.78	41.7*	i
Cn1nc([N+](=O)[O-])c(C(C#N)c2ccccn2)c(Cl)c1=O (centres undefined)	-25.5	-0.24	-0.177	·	i
SMILES	Arbovirus anti	ROMK primary	Cl transport mod	Measles CPE	HSV replic up
Cc1cc(NC(=O)CSc2nnc(COc3ccccc3)n2Cc2ccco2)no1	-3.2	-0.152	·	14.1	i
O=C(Cc1c[nH]c2ccccc12)NC1(C(=O)NC2CCCC2)CCCCC1	-1.0	-0.269	0.451	·	i
N#CC12CCCCC1CC1CCCCC1(C#N)N2Cc1cccnc1 (centres undefined)	-0.6	-0.854	-0.79	112.9*	i
CC(C)(C)NC(=O)NC(=O)COC(=O)c1cc[n+]([O-])cc1	25.8	-0.0262	0.448	·	i
CCOC(=O)c1cc2c(N)c(C(=O)c3ccc(Br)cc3)sc2[nH]c1=O	32.3*	0.25	-1.02	·	i
Cc1ccc(C(=O)CC(=O)c2cc(Cl)ccc2O)cc1	-32.7	1.03	·	1.5	i
Cc1ccc(/C=N/n2c(COc3ccccc3)n[nH]c2=S)o1	3.8	0.215	-0.773	·	i
